# Tau ThT inhib – qHTS for Inhibitors of Tau Fibril Formation, Thioflavin T Binding; hit rate 2.1% among 270,000; recombinant tau K18 P301L, heparin-induced fibrillization, ThT fluorescence; Potency, µM (titrated, usually from 57.4 µM), without a hit: at the highest dose activity, negative = inhibition, most hits filed as inhibitors; also: potency is read from the fitted curve at half-maximal effect; nearly all actives have a fitted effect of over 55% in size
# Target sequence (P10636 561-689 P618L limits assumed): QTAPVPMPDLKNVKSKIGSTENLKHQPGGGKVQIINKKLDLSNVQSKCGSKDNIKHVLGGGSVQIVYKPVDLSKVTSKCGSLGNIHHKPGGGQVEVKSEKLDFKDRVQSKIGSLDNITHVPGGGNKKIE
#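 In this qHTS, human K18 P301L tau is incubated with compound and heparin for 6 hr at 37 C, and Thioflavin T fluorescence then reports fibril load.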
# JMJD2E inh – qHTS Assay for Inhibitors of Human Jumonji Domain Containing 2E (JMJD2E) | Potency, µM (highest dose often 57.1 µM), for the others: at the top dose activity change, negative = inhibition, usual class: inhibitors | JMJD2E catalytic domain, FDH-coupled NADH fluorescence (FDH is formaldehyde dehydrogenase) | hit rate 1.6% among 230,000 | Lysine-specific demethylase 4E (Homo sapiens), B2RXH2; active = well fitted inhibition curve with a large enough effect, not every such curve was filed as active; inconclusive = small, poorly fitted or top-dose-only effect, or another doubt; inactive = no such curve, though single readings can be large or run the other way;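 also: potency is read from the fitted curve at half-maximal effect; 0% = wells with enzyme and -100% = buffer wells without enzyme; nearly all actives have a fitted effect of over 50% in size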
# Target sequence (B2RXH2 1-337 limits assumed): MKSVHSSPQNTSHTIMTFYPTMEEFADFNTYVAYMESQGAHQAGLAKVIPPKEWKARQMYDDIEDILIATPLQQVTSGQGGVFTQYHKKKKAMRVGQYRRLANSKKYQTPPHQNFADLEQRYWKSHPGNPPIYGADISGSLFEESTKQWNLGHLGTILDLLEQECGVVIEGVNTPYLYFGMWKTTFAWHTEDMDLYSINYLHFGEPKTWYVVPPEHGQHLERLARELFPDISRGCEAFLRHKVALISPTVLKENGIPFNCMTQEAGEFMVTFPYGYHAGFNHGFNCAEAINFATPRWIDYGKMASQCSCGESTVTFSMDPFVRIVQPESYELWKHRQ
# Tau fluor counter – Counterscreen qHTS for Inhibitors of Tau Fibril Formation, Fluorescence Polarization; tau K18 P301L Alexa594 fluorescence, heparin fibrillization; Potency, µM (doses to about 57.7 µM), inactives show at the top dose activity change, negative = decrease; hit rate 0.93% among 280,000; also: potency is read from the fitted curve at half-maximal effect; nearly all actives have a fitted effect of over 55% in size
#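 Human tau K18 P301L (15 uM unlabeled, 0.24 uM Alexa 594-labeled) in 100 mM sodium acetate pH 7 with 20 uM heparin, 6 hr at 37 C. ThT 30 uM added, 1 hr ambient; Alexa 594 FP and total fluorescence read at 555/632 nm.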
# Coupling enz – qHTS Assay for Inhibitors of Fructose-1,6-bisphosphate Aldolase from Giardia Lamblia: Coupling assay counterscreen | coupling enzyme system counterscreen, AmpLite Red fluorescence | activity change, negative = inhibition, % at 58.2 µM, hits read low | hit rate 0.67% among 290,000 | AID 2472, 2010; in the data active = activity change below about -30%
#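 Counterscreen lacking aldolase: glyceraldehyde-3-phosphate coupling-enzyme reagent preincubated 10 min at RT with compound (at 57.5 uM final), then substrate/coupling system with AmpLite Red added; fluorescence read at 525/598 nm after 20 min RT.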
# Tau FP inhib – qHTS for Inhibitors of Tau Fibril Formation, Fluorescence Polarization; AID 1468, 2008; Microtubule-associated protein tau (Homo sapiens), P10636; hit rate 0.39% among 280,000; K18 P301L tau heparin fibrillization, Alexa594 FP, 6 h; Potency, µM (doses to about 57.7 µM), inactives show at the highest dose activity, negative = inhibition, hits mostly inhibitors; also: potency is read from the fitted curve at half-maximal effect; nearly all actives have a fitted effect of over 55% in size
#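 K18 P301L tau (15 uM unlabeled/0.24 uM Alexa 594-labeled, final) + compound + heparin 20 uM final; 100 mM NaOAc pH 7; 6 hr 37 C; ThT 30 uM final added, 1 hr RT; FP ex 555/em 632 nm.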
# * = called active by the depositor; ? = inconclusive; . = not tested or not shown; ! = a repeat was not active; [ ] = remark or other dose. The list is not random: actives were taken first. Their share in the collection is about 3%. Unless noted, calls follow the shape of the dose curve; as a rule, active = well fitted curve in the direction sought with a large enough effect; inconclusive = small, poorly fitted or top-dose-only effect, or another doubt; inactive = no such curve, though single readings can be large; an effect the other way counts as inactive or inconclusive. Unless noted, % is scaled to controls: 0 for no effect and ±100 for the full control effect.
SMILES,Tau ThT inhib,JMJD2E inh,Tau fluor counter,Coupling enz,Tau FP inhib
COc1ccc(-c2nc(SCC(=O)NCCCc3ccccc3)n[nH]2)cc1,-9%,.,-18%,.,-8%
COc1cccc(/C=N/NC(=S)Nc2cccc(C(=O)O)c2)c1O,?,28µM*,-17%,3,?
COc1cc(/C=N\NC(=O)c2ccc(C)nc2)ccc1OC(=O)c1ccc2c(c1)OCO2,-4%,?,-26%,1,25µM*
CC(=O)Nc1ccc(S(=O)(=O)N2CCN(c3nc(NC4CCCC4)c4ccccc4n3)CC2)cc1,-17%,?,14µM*[quencher],-4,22µM*
COc1ccc(OC)c(NC(=O)CCc2c(C)nc3c(c(C)nn3C(C)(C)C)c2C)c1,-16%,.,-26%,.,-2%
Cc1ccc(S(=O)(=O)c2c(Nc3cc(F)ccc3F)sc(C(=O)c3ccc(F)cc3)c2N)cc1,-2%,.,-18%,.,?
C=CCn1c(=O)[nH]c2nc3cc(N=CN(C)C)c(C)cc3nc2c1=O,.,?,1%,-12,7%
CS(=O)(=O)NCCCNc1ccc(C(F)(F)F)cc1[N+](=O)[O-],.,-6%,-1%,2,1%
O=C(Sc1cccc2cccnc12)c1ccc(F)cc1,?,?,-11%,-3,?
O=C(N/N=C\c1ccc([N+](=O)[O-])o1)C1COc2ccccc2O1 (configuration not stated),?,7%,-8%,2,2%
CC1=C(C(=O)Nc2ccc(Cl)cc2)C(C(C)C)n2nc(SCc3cccc(C)c3)nc2N1 (configuration not stated),5%,.,-3%,.,-10%
N#Cc1c(/N=C/c2ccco2)sc2c1CCCCC2,4.5µM*,0%,-23%,-1,-10%
CC(C)(C)c1cc(C(c2cccnc2)N2CCN(CCO)CC2)cc(C(C)(C)C)c1O (configuration not stated),20µM*,-2%,-22%,-5,?
CC(C)Oc1ccc(CNC(=O)C(C)n2ccc3cc(S(=O)(=O)N4CCCCCC4)ccc32)cc1 (configuration not stated),-6%,.,-23%,.,0%
Cc1nc(C)c(C(=O)N/N=C/c2c[nH]c3ccccc23)s1,?,?,-20%,-2,11%
Brc1ccc(CSc2nnc(Cc3c[nH]c4ccccc34)o2)cc1,?,-10%,14µM*[quencher],0,-6%
Cn1c(O)c(N=Nc2ccccc2)c2ccccc21,.,.,.,-4,.
CCOC(=O)c1ccc(NC(=S)NCCc2ccccc2F)cc1,-24%,-28%,20µM*[quencher],1,28µM*
NNc1nc2c(F)cc(F)cc2s1,13µM*,0%,?,1,-5%
COc1cc2oc(=O)cc(-c3ccc(-c4sccc4C=O)cc3)c2c(OC)c1OC,?,.,-27%[81.3 µM],4,2%[81.3 µM]
CN(C)c1cccc2c1c(NC(=O)c1ccc(Cl)cc1)nn2C,-10%,-1%,-19%,-37*,-6%
COc1ccc(-c2nn(C)c3sc(C(=O)NCCN(C)C)cc23)cc1OC,-13%,.,-24%,0,-1%
Nc1ccc(C(=O)NCC(=O)O)cc1,32µM*,?,?,-13,?
CCN1/C(=C\C=C2\C(=O)N(C)C(=S)N2C)Sc2ccccc21,2µM*,-5%,1%,-1,-14%
COC(=O)c1ccc(NC(=S)NCCc2ccccc2)cc1,-9%,6%,?,0,?
SMILES,Tau ThT inhib,JMJD2E inh,Tau fluor counter,Coupling enz,Tau FP inhib
O=C(NCc1ccc2c(c1)OCO2)Nc1cccc(Cl)c1,.,.,.,-3,.
Cc1ccc2[nH]c(C)c(CC(=O)O)c2c1,?,22µM*,-18%,-40*,3%
Cc1cc(C)c(NC(=O)c2nc3ccccc3nc2N2CCCCC2)c(C)c1,-8%,.,-1%,.,-5%
COC(=O)[C@@H]1C2CC3c4[nH]c5cc(OC)ccc5c4CCN3CC2C[C@H](OC(=O)c2cc(OC)c(OC)c(OC)c2)C1OC (some centres not stated),?,?,?,-12,12%
CCOC(=O)c1c(N)sc(=S)c2c1CCC2,25µM*,?,?,-23,?
Cc1ccc(O)c(N=NC2=C(O)CC(C)(C)CC2=O)c1,?,0.56µM*,-13%,-4,-3%
COc1ccc(C2C=C(c3ccccc3)Nc3nc(NS(=O)(=O)c4ccccc4)nn32)cc1 (configuration not stated),1%,.,-4%,.,-2%
CCN(C(=O)c1cc2c(=O)n(CC)c3ccccc3c2s1)c1cccc(C(F)(F)F)c1,-9%,.,-15%,.,13%
CCc1ccc(S(=O)(=O)/N=C2\C=CC(=O)c3ccccc32)cc1,18µM*,-22%,?,-50*,?
CCOC(=O)CNC(=O)O[C@@H]1Cc2cc(OC)ccc2O[C@H]1c1cccc(OC)c1,0%,3%,0%,2,-1%
Cc1cc(C)n2nc(N)c(N=Nc3ccccc3)c2n1,14µM*,-8%,-13%,1,4%
CC(c1ccccc1)N1CCn2c(nc3cc(NC(=O)NC4CCCCC4)ccc32)C1 (configuration not stated),?,?,-29%,-46*,7%
CCCCN(CC)c1nc(C)nc2c1c(C)c(C)n2-c1c(C)cc(C)cc1C,.,.,.,-6,.
C(=N\Nc1nc(-c2ccccn2)nc2ccccc12)/c1ccccc1,-11%,8.9µM*,?,-1,-14%
Cc1ccc(NC(=S)/C(=C(\[O-])c2ccc(Cl)s2)[n+]2cccc(CO)c2)cc1C,?,-6%,-25%,-11,-5%
COC(=O)C1=C(C(=O)OC)[C@@H]2N(C)c3ccc(OC)cc3[C@@]23C[C@@H](C(=O)OC)N(S(=O)(=O)c2cccs2)C3=N1,-15%[11.5 µM],2%[11.4 µM],-24%[11.6 µM],3,2%[11.6 µM]
COc1ccccc1N1C(=O)C(Cl)=C(Nc2ccccc2O)C1=O,13µM*,?,?,-3,28µM*
Cc1ccccc1NC(=S)c1nc2ccccc2[nH]1,?,19µM*,-14%,2,14%
COc1cc(OC)cc(C(=O)Nc2cc3c(cc2N2CCCC2)n(C)c(=O)c(=O)n3C)c1,?,.,-4%,.,-6%
O=C(N/N=C/c1cc([N+](=O)[O-])ccc1O)c1ccc2c(c1)OCCO2,?,25µM*,-14%,7,12%
NC(=S)N/N=C/c1ccccc1O,-10%,?,-1%,-4,3%
CNC(=O)NC(=O)COC(=O)c1ccc(-n2c(C)ccc2C)cc1,-13%,13µM*,-11%,6,-14%

# Assay outcomes: PubChem, National Center for Advancing Translational Sciences (NCATS)
